In PubChem BioAssay AID2599 (Sanford-Burnham Center for Chemical Genomics, 2010):
Hit rate of the full screen: of about 330,000 compounds, about 5,800 (1.8%) were called active. The list comes from a sample in which actives are over-represented; it also holds similar structures and randomly drawn compounds. Values without a mark were called inactive.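 The calls were made as follows: active = inhibition above about 50% at the single tested dose (limit read from the data); inactive = the rest.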

What follows are compounds tested against Sentrin-specific protease 6 (Homo sapiens) (UniProt Q9GZR1) (assay: inhibition of human SENP6 catalytic domain – biochemical, luminescence, uHTS, primary screen (AID 2599;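 also: plate controls were DMSO wells with enzyme for no effect and DMSO wells lacking enzyme for full effect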)). Conditions: Recombinant SENP6 catalytic domain, aminoluciferin luminescence; at 10 µM; hits give high values.
Sequence of Sentrin-specific protease 6 (Homo sapiens) (Q9GZR1 628-1112 limits assumed): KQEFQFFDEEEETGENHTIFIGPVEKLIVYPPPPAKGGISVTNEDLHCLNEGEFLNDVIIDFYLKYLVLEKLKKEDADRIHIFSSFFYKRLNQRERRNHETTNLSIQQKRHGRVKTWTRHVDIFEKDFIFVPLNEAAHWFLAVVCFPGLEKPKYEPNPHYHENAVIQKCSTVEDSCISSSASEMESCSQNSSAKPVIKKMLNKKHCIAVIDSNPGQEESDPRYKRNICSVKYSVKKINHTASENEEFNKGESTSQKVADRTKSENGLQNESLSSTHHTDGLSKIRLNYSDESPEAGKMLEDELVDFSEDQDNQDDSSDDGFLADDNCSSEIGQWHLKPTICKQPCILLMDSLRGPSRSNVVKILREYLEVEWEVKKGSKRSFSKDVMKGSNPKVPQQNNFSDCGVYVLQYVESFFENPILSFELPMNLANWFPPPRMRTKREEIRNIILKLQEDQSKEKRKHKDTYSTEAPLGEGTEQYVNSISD
For `COc1ccc(C(=O)Nc2nc(-c3ccc(OC)cc3)c(-c3ccc([N+](=O)[O-])cc3)s2)cc1`, the inhibition was -31.8%.
Compound `COc1ccc2nc(NC(=O)[C@@H]3CCCN3C(=O)c3cccs3)sc2c1` has an inhibition of 4.51%.
For `Cc1noc(C)c1/C=N/Nc1ccc2ccccc2n1`, the inhibition was -42.7%.
In the case of `O=C(O)CSc1nccn1-c1cccc(Cl)c1`, the inhibition is reported as -22.5%.
Work on `C/C(=N/NC(=O)CCc1ccccc1)c1ccco1` yielded an inhibition of 12.1%.
For `Cc1[nH]n(C)c(=O)c1N=Nc1ccc(S(C)(=O)=O)cc1`, the inhibition was -4.33%.
`CC(Sc1ccccc1F)C(=O)Nc1cccc(S(=O)(=O)N2CCOCC2)c1` (centres undefined) was tested, and the inhibition was -4.45%.
Work on `CCCN1CC=C2C(C#N)=C(N)C(C#N)(C#N)C(c3cc(OC)ccc3OC)C2C1` (centres undefined) yielded an inhibition of 0.193%.
With `C#CCOCCOCCOCCNc1nc(N2CCN(C(=O)C([C@@H](C)CC)n3cc(C(N)COC(=O)C(F)(F)F)nn3)CC2)nc(N2CCN(C(=O)[C@H](CCCCN)n3cc(C(N)CC(C)C)nn3)CC2)n1` (some centres undefined) the inhibition was -9.82%.
`CN1C/C(=C/c2cccs2)C(=O)/C(=C\c2cccs2)C1` showed an inhibition of 8.32%.
For `COc1ccc(C(=O)Nc2ccccc2C(=O)N/N=C/c2ccc(O)c(OC)c2)cc1`, the inhibition was 98.7% (active).
In the case of `O=C(c1cccc(S(=O)(=O)Nc2ccccc2Cl)c1)N1CCN(C(=O)c2ccco2)CC1`, the inhibition is reported as 0.095%.
For `CC(C)Cn1c(N)c(C(=O)NCc2cccs2)c2nc3ccccc3nc21`, the inhibition was 80.7% (active).
`CCOC(=O)c1cccnc1NC(=O)c1ccncc1` showed an inhibition of -2.78%.
With `CCOC(=O)CSc1nnc(-c2cccc(Br)c2)o1` the inhibition was -8.5%.
`Cc1ccc(OCc2nc3ccccc3n2C)cc1` was tested, and the inhibition was 65.3% (active).
For `O=C(O)/C=C/C(=O)NNc1ccc([N+](=O)[O-])cc1`, the inhibition was 82.9% (active).
Compound `Cc1c(Cl)c([N+](=O)[O-])nn1CC(=O)NCCCN1CCOCC1` has an inhibition of -13.8%.
`CNC(=S)Nc1ccc([N+](=O)[O-])cc1` gave an inhibition of -24.9%.
`CC(C)=C(NC(=O)c1ccccc1)C(=O)N/N=C(\C)c1ccccc1O` was tested, and the inhibition was -21.8%.
For `COc1cc(SC)ccc1C(=O)NCCOc1ccccc1Cl`, the inhibition was 13.4%.
For `C=CCC(NC(=O)Cc1ccccc1)C(=O)NCCC` (centres undefined), the inhibition was -9.67%.
`COc1ccccc1N=Cc1c(O)c2ccccc2oc1=O` was tested, and the inhibition was 81% (active).
With `COc1ccc2occ(C(=O)c3ccc(N=C(C)N(C)C)cc3)c2c1` the inhibition was 62.1% (active).
`CCn1cc(-c2cc(C(=O)O)on2)c(C)n1` was tested, and the inhibition was 15.3%.
With `COc1ccccc1CN(C)C(=O)c1cc2ccccc2o1` the inhibition was -15.1%.
For `O=C(NCc1ccncc1)C1CCN(C(=O)c2cccc(Cl)c2)CC1`, the inhibition was -3.02%.
In the case of `CN(Cc1nc2ccccc2s1)C(=O)c1ccc(F)cc1`, the inhibition is reported as 2.3%.
For `CCn1c(CN2C(=O)CSc3ccccc32)n[nH]c1=S`, the inhibition was 5.59%.
Compound `Cc1cccc(C(=O)Nc2ccc(C(=O)N/N=C/c3cccc(C)n3)cc2)c1` has an inhibition of -5%.
With `Cc1cc(N=Nc2ccc3ccccc3c2)ccc1O` the inhibition was 98% (active).
`O=C(/C=C/c1ccc([N+](=O)[O-])o1)NNC(=O)c1ccc(F)cc1` gave an inhibition of -1.45%.
Compound `C[C@@H]1CN([C@@H](C)CO)C(=O)c2cc(NC(=O)C3CC3)ccc2O[C@H]1CN(C)C` has an inhibition of 1.75%.
With `c1ccc2[nH]c(-c3nc4ccccc4[nH]3)nc2c1` the inhibition was 97.2% (active).
With `O=C(NCCc1ccc(Cl)cc1)C1CCCN1C(=O)NCc1ccccc1` (centres undefined) the inhibition was 19.7%.
`O=C(CCNC(=O)c1ccccc1Cl)NCc1ccco1` showed an inhibition of -14.5%.
`CC1(c2ccc(Cl)cc2)NC(=O)N(CC(=O)c2ccc3c(c2)OCO3)C1=O` (centres undefined) showed an inhibition of -6.26%.
With `CC(=O)c1cc2c(cc1N)OCO2` the inhibition was 1.73%.
`CCc1noc(C)c1C(=O)Nc1nc2ccc(OC)cc2s1` was tested, and the inhibition was 59.6% (active).
With `O=c1ccc(S(=O)(=O)N2CCCC2)cn1Cc1nc(-c2ccccc2)no1` the inhibition was -10.4%.
`O=C(c1ccc(S(=O)(=O)c2ccccc2)cc1)N1CCCCCC1` showed an inhibition of -8.79%.
With `C=CCNC(=S)NNc1ncnc2sc3c(c12)CC(C)(C)OC3` the inhibition was -6.15%.
Work on `S=c1[nH]nc(-c2cc(-c3ccccc3)n[nH]2)n1/N=C/c1c2ccccc2cc2ccccc12` yielded an inhibition of -3.75%.
`CC(=O)Nc1cccc(C(=O)OCC(=O)c2ccc3c(c2)OCO3)c1` was tested, and the inhibition was 83.6% (active).
In the case of `CCOC(=O)c1ccc(CS(=O)c2ccc(Cl)cc2)o1` (centres undefined), the inhibition is reported as -6.19%.
With `COC(=O)c1sc(NC(=S)NC(=O)c2ccc(C)cc2)nc1C` the inhibition was -20%.
With `CC(OC(=O)CCc1nc(=O)c2ccccc2n1C)C(=O)NCc1ccc2c(c1)OCO2` (centres undefined) the inhibition was -15.7%.
Work on `COc1ccc(/C=C2\SC(=O)N(CCC(=O)NCCCn3ccnc3)C2=O)cc1` yielded an inhibition of 15.6%.
In the case of `Cc1cc(Nc2ccc(Br)cc2)nc2ccccc12`, the inhibition is reported as 0.575%.
For `Cc1ccc(O)c(NC(=O)c2cc(-c3ccco3)on2)c1`, the inhibition was 62.9% (active).
`Cc1cnc(C(=O)OCC(=O)N2CCc3ccccc32)cn1` showed an inhibition of 0.963%.
With `COc1ccc(OC)c(/C=C/C(=O)c2ccc3c(c2)OCO3)c1` the inhibition was -8.22%.
`Cn1ccc(=Nc2ccc(NC(=O)c3ccc(N=c4ccn(C)c5ccc([N+](=O)[O-])cc45)cc3)cc2)cc1` showed an inhibition of 0.718%.
For `N=c1oc2ccccc2cc1C(=O)NCc1ccccc1`, the inhibition was -3.97%.
`CN(C)C(CNC(=O)CCCOc1ccccc1)c1ccco1` (centres undefined) was tested, and the inhibition was -5.38%.
Compound `N/C(=N\OC(=O)c1cc(-c2ccccc2)nc2ccccc12)c1ccncc1` has an inhibition of -23.3%.
`CC(C)n1cnc2c(NCc3ccccc3)cc(N[C@@H](CO)Cc3ccccc3)cc21` was tested, and the inhibition was 75.8% (active).
With `CCOC(=O)N1CCN(C(=O)COc2ccc3oc4c(c3c2)CCCC4)CC1` the inhibition was 1.75%.
For `Fc1ccc(COc2ccc(-c3nnco3)cc2)cc1`, the inhibition was 61.6% (active).
With `COC1=C(N2CCOCC2)C(=O)c2ccccc2C1=O` the inhibition was 44.9%.
Work on `CSc1ccccc1NC(=O)c1cc(Cl)sc1Cl` yielded an inhibition of -4.94%.
In the case of `CCn1c(=S)sc2c(=O)n(CC(=O)Nc3cccc(Br)c3)c(C)nc21`, the inhibition is reported as 3.55%.
With `COc1ccc(C2=NOC3(CC(=O)N(c4ccc(Cl)cc4)C3=O)C2)c(OC)c1` (centres undefined) the inhibition was -7.66%.
`CCOc1ccc(NC(=S)N2CCC(NC(=O)c3ccccc3)CC2)cc1` showed an inhibition of -17.6%.
`Cc1ccc(S(=O)(=O)C(C#N)c2nc3ccccc3nc2N2CCCC2)cc1C` (centres undefined) was tested, and the inhibition was 75.9% (active).
Compound `COc1ccc(-c2sc3ccccc3c2-c2ccc(OCCN3CCOCC3)cc2)cc1` has an inhibition of -11.4%.
With `COc1ccc([N+](=O)[O-])cc1-c1nc2ccccc2nc1-c1ccccc1` the inhibition was -3.14%.
Compound `COc1cccc(NC(=O)Cn2cnc3sc(C)c(S(=O)(=O)N4CCN(C)CC4)c3c2=O)c1` has an inhibition of 10.7%.
`Cc1nnc(SCC(=O)Nc2ccc(S(=O)(=O)Nc3ccc(Cl)nn3)cc2)s1` gave an inhibition of -2.31%.
For `Cn1cccc1C(=O)OCC(=O)c1ccc(Br)s1`, the inhibition was 80.6% (active).
For `CC(=O)n1c(C=Nc2ccccc2)c(O)c2ccccc21`, the inhibition was -2.55%.
`O=C(Nc1ccccc1C(=O)O)c1cc(S(=O)(=O)N2CCCCC2)cs1` gave an inhibition of 15.3%.
Work on `CCCc1nc2ccccc2c(=O)n1/N=C/c1ccc(O)c(O)c1` yielded an inhibition of -27.3%.
For `CCN1C(=O)c2cccc3c(S(=O)(=O)Nc4ccccc4O)ccc1c23`, the inhibition was -9.84%.
`O=C(CSc1nc2[nH]ncc2c(=O)[nH]1)Nc1ccc(F)cc1` was tested, and the inhibition was -4.08%.
Work on `CCc1ccc(-c2cc(C(=O)NCc3ccco3)c3ccccc3n2)s1` yielded an inhibition of -10.2%.
`O=C(Cc1ccc(Cl)cc1)NCc1nc(-c2ccccc2)no1` showed an inhibition of -9.63%.
`COc1ccccc1-n1c(-c2cc(-c3ccco3)[nH]n2)n[nH]c1=S` showed an inhibition of 8.36%.
`O=C(COC(=O)c1ccccn1)Nc1cccc2ccccc12` was tested, and the inhibition was -9.05%.
Work on `CN1CCN(c2ccc(NC(=O)c3ccc4c(c3)OCCO4)cc2Cl)CC1` yielded an inhibition of 3.53%.
Work on `Nc1ccn(CC(=O)N2CCN(c3ccccn3)CC2)c(=O)n1` yielded an inhibition of -3.83%.
`O=[N+]([O-])c1ccc2c(c1)Nc1nc3ccccc3nc1N2` was tested, and the inhibition was -19%.
`CCCCCc1ccc(-c2cn(Cc3ccc4ccccc4c3)nn2)cc1` gave an inhibition of -16.8%.
`Cc1nn(CC(=O)NC2CCCCC2)c(=O)c2cccn12` gave an inhibition of 9.49%.
In the case of `O=C(O)CC/C(=C\c1cc2c(cc1Br)OCO2)c1nc2ccccc2s1`, the inhibition is reported as -4.31%.
`COc1ccc([N+](=O)[O-])cc1N(CC(=O)Nc1ccccc1C(=O)N1CCOCC1)S(C)(=O)=O` gave an inhibition of -14.4%.
`CCOC(=O)/C(C#N)=C/c1ccc(N2CCN(Cc3ccccc3)CC2)cc1` showed an inhibition of -1.35%.
For `NC(=O)Cc1nc2scc(-c3ccc(Cl)cc3)c2c(=O)[nH]1`, the inhibition was -10.5%.
`COC(=O)C1=C(C)N(C)C(=S)NC1c1cc(OC)ccc1OC` (centres undefined) gave an inhibition of 6.54%.
`COc1cccc(C(=O)NNC(=O)c2cccc(F)c2)c1` showed an inhibition of 0.598%.
In the case of `Cc1ccc(C23CC4CC(CC(C(=O)NCC(=O)O)(C4)C2)C3)cc1`, the inhibition is reported as -30.4%.
For `O=C(COc1ccc2oc3c(c2c1)CCCC3)Nc1ccccn1`, the inhibition was 56.4% (active).
For `Cc1ccccc1NCC(=O)N/N=C\c1ccc([N+](=O)[O-])s1`, the inhibition was 44%.
With `O=C(O)c1cccc(N=NN2CCCCCC2)c1` the inhibition was 90.2% (active).
`COc1cc(/C=N/NC(=O)CCc2n[nH]c(=O)[nH]c2=O)ccc1O` gave an inhibition of -10.3%.
With `CCOCCN(C=O)c1cccc(OC)c1` the inhibition was -10.1%.
In the case of `COc1ccc(C(=O)Nc2ccccc2C(=O)N/N=C/c2ccccc2OC)cc1`, the inhibition is reported as 66.7% (active).
In the case of `Cc1ccc2nc(-c3ccc(Br)cc3)cn2c1`, the inhibition is reported as 89.9% (active).
In the case of `O=C(Cc1nc2ccccc2[nH]c1=O)c1ccc(Cl)cc1`, the inhibition is reported as 50.3% (active).
